PubChem BioAssay AID1159580 (chemical genetic matrix, 2015)
“And” between values parts separate entries of the source, which are not always exact repeats. Equal entries are not always repeated. Out of some 5,500 compounds screened, about 2,000 (36%) were called active. Another 18% or so got no clear call; they are omitted. No stated cut-off is given here; in the data, active means normalized growth mostly below about 0.91 (no sharp cut-off); inconclusive means no clear call, values can overlap the other calls; inactive means mostly above about 0.92. The list shows a part of the results.

Assay: chemical genetic growth profiling, strain panel (AID 1159580);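 further: tested at 20 µM; growth read once vehicle control cultures reached saturation at 30 °C; 1 = growth at the plate median or of vehicle wells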
Settings: S. cerevisiae deletion strains, growth OD

Measured: normalized growth

Cc1c(OCC(F)(F)F)ccnc1CS(=O)c1nc2ccccc2[nH]1 (stereo not given)
0.937 (inactive) and 0.468 (active): locus YJL095W, strain BCK1, stronger effect = lower value
0.996 (inactive) and 0.482 (active): locus YHR030C, strain SLT2, stronger effect = lower value
active: locus YGL078C, strain dbp3, stronger effect = lower value 0.898 | locus YHR079C, strain IRE1, stronger effect = lower value 0.632 | locus YJR066W, strain TOR1, stronger effect = lower value 0.767
inactive: locus YAL013W, strain DEP1, stronger effect = lower value 0.992 | locus YAL021C, strain ccr4, stronger effect = lower value 1.01 | locus YAL026C, strain drs2, stronger effect = lower value 1.02 | locus YAL030W, strain snc1, stronger effect = lower value 1.03 | locus YAL040C, strain CLN3, stronger effect = lower value 0.959 | locus YBL061C, strain skt5, stronger effect = lower value 1.02 | locus YBR009C, strain hhf1, stronger effect = lower value 1.02 | locus YBR021W, strain FUR4, stronger effect = lower value 0.948 | locus YBR023C, strain chs3, stronger effect = lower value 1.02 | locus YBR171W, strain sec66, stronger effect = lower value 1.02 | locus YBR229C, strain ROT2, stronger effect = lower value 0.982 | locus YBR231C, strain swc5, stronger effect = lower value 1.05 | locus YBR279W, strain paf1, stronger effect = lower value 1 | locus YCL011C, strain gbp2, stronger effect = lower value 1.01 | locus YCL016C, strain dcc1, stronger effect = lower value 1.01 | locus YCL029C, strain bik1, stronger effect = lower value 0.971 | locus YCL061C, strain MRC1 (second series), stronger effect = lower value 0.997 | locus YCL061C, strain MRC1, stronger effect = lower value 1.02 | locus YCL069W, strain vba3, stronger effect = lower value 1 | locus YCR088W, strain abp1, stronger effect = lower value 1.01 | locus YDL005C, strain med2, stronger effect = lower value 1.02 | locus YDL035C, strain GPR1, stronger effect = lower value 0.997 | locus YDL040C, strain nat1, stronger effect = lower value 1.03 | locus YDL074C, strain BRE1, stronger effect = lower value 0.937 | locus YDL101C, strain DUN1, stronger effect = lower value 0.959 | locus YDL134C, strain PPH21, stronger effect = lower value 0.997 | locus YDL185W, strain tfp1, stronger effect = lower value 0.98 | locus YDL192W, strain arf1, stronger effect = lower value 0.977 | locus YDR001C, strain nth1, stronger effect = lower value 1.01 | locus YDR069C, strain doa4, stronger effect = lower value 1.01 | locus YDR101C, strain arx1, stronger effect = lower value 0.985 | locus YDR137W, strain rgp1, stronger effect = lower value 1.01 | locus YDR150W, strain NUM1, stronger effect = lower value 0.996 | locus YDR159W, strain sac3, stronger effect = lower value 1.02 | locus YDR162C, strain NBP2, stronger effect = lower value 0.976 | locus YDR195W, strain ref2 1.02 | locus YDR297W, strain sur2, stronger effect = lower value 1.02 | locus YDR318W, strain mcm21, stronger effect = lower value 0.959 | locus YDR334W, strain swr1, stronger effect = lower value 1.01 | locus YDR335W, strain msn5, stronger effect = lower value 1.01 | locus YDR363W, strain ESC2, stronger effect = lower value 0.933 | locus YDR388W, stronger effect = lower value 0.987 | locus YDR392W, strain spt3, stronger effect = lower value 1.03 | locus YDR502C, strain sam2, stronger effect = lower value 0.94 | locus YEL003W, strain gim4, stronger effect = lower value 1.03 | locus YEL037C, strain rad23, stronger effect = lower value 1.01 | locus YEL061C, strain CIN8 (second series), stronger effect = lower value 1.03 | locus YEL061C, strain CIN8, stronger effect = lower value 0.999 | locus YER002W, strain NOP16, stronger effect = lower value 1.02 | locus YER015W, strain faa2, stronger effect = lower value 1.02 | locus YER016W, strain bim1, stronger effect = lower value 1.03 | locus YER110C, stronger effect = lower value 0.969 | locus YER111C, strain swi4, stronger effect = lower value 1.01 | locus YER155C, strain BEM2 (second series), stronger effect = lower value 1.01 | locus YER155C, strain BEM2, stronger effect = lower value 0.988 | locus YER167W, strain BCK2, stronger effect = lower value 0.987 | locus YFR010W, strain ubp6, stronger effect = lower value 1.02 | locus YGL086W, strain mad1, stronger effect = lower value 0.987 | locus YGL167C, strain pmr1, stronger effect = lower value 1.03 | locus YGL173C, strain kem1, stronger effect = lower value 1.04 | locus YGL227W, strain vid30, stronger effect = lower value 1.02 | locus YGL240W, strain doc1, stronger effect = lower value 1.02 | locus YGL248W, strain PDE1, stronger effect = lower value 0.988 | locus YGL253W, strain hxk2, stronger effect = lower value 1.01 | locus YGR078C, strain PAC10, stronger effect = lower value 0.945 | locus YGR135W, strain pre9, stronger effect = lower value 0.944 | locus YGR229C, strain SMI1, stronger effect = lower value 0.951 | locus YGR252W, strain gcn5, stronger effect = lower value 0.943 | locus YHR013C, strain ard1, stronger effect = lower value 0.999 | locus YHR027C, strain rpn1, stronger effect = lower value 1.01 | locus YHR079C, strain IRE1 (second series), stronger effect = lower value 0.976 | locus YHR094C, strain hxt1, stronger effect = lower value 0.994 | locus YHR129C, strain ARP1, stronger effect = lower value 0.991 | locus YHR142W, strain chs7, stronger effect = lower value 1.02 | locus YHR200W, strain rpn10, stronger effect = lower value 0.963 | locus YIL066C, strain RNR3, stronger effect = lower value 0.975 | locus YIL073C, strain SPO22, stronger effect = lower value 1.04 | locus YIL125W, strain kgd1, stronger effect = lower value 0.952 | locus YIR030C, strain dcg1, stronger effect = lower value 0.995 | locus YJL092W, strain hpr5, stronger effect = lower value 1.01 | locus YJL095W, strain BCK1 (second series), stronger effect = lower value 1.02 | locus YJL115W, strain asf1, stronger effect = lower value 1.03 | locus YJL129C, strain trk1, stronger effect = lower value 1.04 | locus YJL134W, strain LCB3, stronger effect = lower value 1 | locus YJL154C, strain vps35, stronger effect = lower value 1.01 | locus YJL164C, strain tpk1, stronger effect = lower value 1.02 | locus YJL166W, strain qcr8, stronger effect = lower value 1.03 | locus YJL168C, strain set2, stronger effect = lower value 0.982 | locus YJL187C, strain SWE1 (second series), stronger effect = lower value 0.951 | locus YJR043C, strain POL32, stronger effect = lower value 0.979
